These results are taken from the supplement of paper PMC10849652.

The full data set covers some 7,900 targets. This sample favours those with a hit. About 0.6% of all pairs of compound and target were hits. A number with no mark means an inactive call.

Holding throughout (test): log2 fold change, soluble protein after heating vs DMSO (PISA); higher = thermal stabilisation; K562 cells, 10 uM, 30 min; active = over 0.2 and 3.5 SD of the protein, either way, in both replicates (recomputed)
Compound in one assay: Cc1ccc(NC(=O)c2ccc(CN3CC[C@H](N(C)C)C3)c(C(F)(F)F)c2)cc1Nc1nccc(-c2cncnc2)n1 [bafetinib]
The method in brief:
(§1)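 Quantification of soluble protein used TMTpro 16plex LC-MS/MS, with channel sums equalised. Samples were the supernatant after 21,000xg for 90 min of pooled aliquots from K562 cells (2×10^6 cells/mL) treated with 10 μM compound for 30 min, heated for 3 min over 48°C-58°C, and extracted in PBS with 0.5% NP-40 at 4°C. Values, from duplicates, describe thermal stability against control samples on a log2 fold-change scale.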

Compound in assay [1]: Cc1cccc(CC(=O)N2CCc3c2ccc(-c2cn(C)c4ncnc(N)c24)c3F)n1
The method in brief:
as §1

Compound in the next assay: Cc1cn(-c2cc(NC(=O)c3ccc(C)c(Nc4nccc(-c5cccnc5)n4)c3)cc(C(F)(F)F)c2)cn1 [nilotinib]
The essentials: as §1

Compound in assay [2]: Cc1nc(Nc2n[nH]c3c2CN(C(=O)N[C@H](CN(C)C)c2ccccc2)C3(C)C)c2sccc2n1
The essentials: as §1

Compound in another assay: Cc1nc(Nc2ncc(C(=O)Nc3c(C)cccc3Cl)s2)cc(N2CCN(CCO)CC2)n1 [dasatinib]
The essentials: as §1

Compound in assay [3]: Cc1ncc(-c2ccnc(Nc3ccc(S(C)(=O)=O)cc3)n2)n1C(C)C
The essentials: as §1

Compound in assay [4]: Cn1cc(-c2ccc3c(c2)CCN3C(=O)Cc2cccc(C(F)(F)F)c2)c2c(N)ncnc21
The method in brief: as §1

Compound in assay [5]: Cn1cc(-c2ccc3nnc(C(F)(F)c4ccc5ncccc5c4)n3n2)cn1
The essentials: as §1

Compound in the next assay: Cn1cncc1[C@@](N)(c1ccc(Cl)cc1)c1ccc2c(c1)c(-c1cccc(Cl)c1)cc(=O)n2C [tipifarnib]
The method in brief:
as §1

Compound in another assay: FC(F)(F)c1ccc(/C=C/c2nc(COc3ccc(CCCCn4ccnn4)cc3)co2)cc1 [mubritinib]
The essentials: as §1

Chain of UniProt P08240 (P08240 whole entry, looked up): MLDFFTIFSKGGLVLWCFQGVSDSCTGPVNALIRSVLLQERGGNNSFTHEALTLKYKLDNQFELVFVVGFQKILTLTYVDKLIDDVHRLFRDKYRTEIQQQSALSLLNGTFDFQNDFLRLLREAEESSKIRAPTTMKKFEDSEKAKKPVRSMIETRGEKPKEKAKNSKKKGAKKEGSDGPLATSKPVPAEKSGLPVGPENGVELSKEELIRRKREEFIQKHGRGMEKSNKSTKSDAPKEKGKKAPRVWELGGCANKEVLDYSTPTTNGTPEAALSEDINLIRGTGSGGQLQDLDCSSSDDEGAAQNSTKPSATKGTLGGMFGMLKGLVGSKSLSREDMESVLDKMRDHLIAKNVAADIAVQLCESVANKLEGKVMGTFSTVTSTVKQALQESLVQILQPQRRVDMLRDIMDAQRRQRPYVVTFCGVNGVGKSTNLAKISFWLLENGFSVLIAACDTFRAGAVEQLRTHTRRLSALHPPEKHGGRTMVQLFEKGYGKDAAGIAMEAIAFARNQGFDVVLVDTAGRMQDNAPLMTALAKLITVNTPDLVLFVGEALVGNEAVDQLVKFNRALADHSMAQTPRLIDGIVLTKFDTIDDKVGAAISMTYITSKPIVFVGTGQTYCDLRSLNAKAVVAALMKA
Chain of UniProt Q9H4L7 (Q9H4L7 whole entry, looked up): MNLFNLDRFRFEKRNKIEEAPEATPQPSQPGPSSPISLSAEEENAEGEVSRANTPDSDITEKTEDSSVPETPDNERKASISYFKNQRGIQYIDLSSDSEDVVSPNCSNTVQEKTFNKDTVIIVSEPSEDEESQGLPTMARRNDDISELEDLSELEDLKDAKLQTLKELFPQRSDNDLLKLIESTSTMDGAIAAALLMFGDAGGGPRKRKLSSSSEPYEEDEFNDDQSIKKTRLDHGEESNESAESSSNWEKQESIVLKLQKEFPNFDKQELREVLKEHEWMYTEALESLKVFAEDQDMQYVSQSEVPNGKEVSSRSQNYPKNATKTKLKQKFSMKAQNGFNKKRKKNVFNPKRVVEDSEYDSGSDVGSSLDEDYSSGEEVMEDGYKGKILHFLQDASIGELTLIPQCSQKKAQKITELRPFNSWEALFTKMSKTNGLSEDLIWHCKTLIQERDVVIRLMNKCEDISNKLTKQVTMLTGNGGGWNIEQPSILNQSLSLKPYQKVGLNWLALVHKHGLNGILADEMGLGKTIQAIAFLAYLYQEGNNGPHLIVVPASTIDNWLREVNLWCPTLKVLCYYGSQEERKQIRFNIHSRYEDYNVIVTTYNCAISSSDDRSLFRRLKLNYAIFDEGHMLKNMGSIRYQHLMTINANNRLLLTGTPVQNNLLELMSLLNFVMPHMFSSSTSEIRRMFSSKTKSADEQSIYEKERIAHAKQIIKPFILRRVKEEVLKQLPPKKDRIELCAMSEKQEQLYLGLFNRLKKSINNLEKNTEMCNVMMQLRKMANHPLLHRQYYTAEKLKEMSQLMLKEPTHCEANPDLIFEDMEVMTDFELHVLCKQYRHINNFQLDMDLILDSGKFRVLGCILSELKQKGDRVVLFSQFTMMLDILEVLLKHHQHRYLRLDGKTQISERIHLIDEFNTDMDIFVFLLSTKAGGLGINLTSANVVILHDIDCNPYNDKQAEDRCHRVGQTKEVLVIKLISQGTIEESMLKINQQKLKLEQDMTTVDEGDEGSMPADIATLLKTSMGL
Chain of UniProt Q9BYN0 (Q9BYN0 whole entry, looked up): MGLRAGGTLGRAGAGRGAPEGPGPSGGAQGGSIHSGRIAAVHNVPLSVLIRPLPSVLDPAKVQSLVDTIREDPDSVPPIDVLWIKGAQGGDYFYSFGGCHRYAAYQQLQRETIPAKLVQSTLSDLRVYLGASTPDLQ
Chain of UniProt Q8TC07 (Q8TC07 whole entry, looked up): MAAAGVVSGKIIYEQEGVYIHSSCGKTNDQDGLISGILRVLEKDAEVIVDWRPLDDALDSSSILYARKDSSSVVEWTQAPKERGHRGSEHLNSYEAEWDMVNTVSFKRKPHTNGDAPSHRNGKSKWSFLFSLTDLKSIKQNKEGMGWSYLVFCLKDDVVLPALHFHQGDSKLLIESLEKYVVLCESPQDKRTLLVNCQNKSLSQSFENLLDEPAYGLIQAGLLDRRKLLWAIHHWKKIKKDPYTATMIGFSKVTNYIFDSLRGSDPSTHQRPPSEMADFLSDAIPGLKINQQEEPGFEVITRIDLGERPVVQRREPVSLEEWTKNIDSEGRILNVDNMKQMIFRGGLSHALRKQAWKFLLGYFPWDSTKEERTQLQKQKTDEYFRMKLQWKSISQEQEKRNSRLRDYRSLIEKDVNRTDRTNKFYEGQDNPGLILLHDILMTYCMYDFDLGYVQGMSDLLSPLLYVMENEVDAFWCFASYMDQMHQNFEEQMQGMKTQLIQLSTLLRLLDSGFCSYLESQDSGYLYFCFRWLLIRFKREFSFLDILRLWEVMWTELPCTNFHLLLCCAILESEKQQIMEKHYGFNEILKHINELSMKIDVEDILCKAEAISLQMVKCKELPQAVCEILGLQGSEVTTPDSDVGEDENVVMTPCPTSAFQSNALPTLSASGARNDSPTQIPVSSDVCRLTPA
Chain of UniProt Q15526 (Q15526 whole entry, looked up): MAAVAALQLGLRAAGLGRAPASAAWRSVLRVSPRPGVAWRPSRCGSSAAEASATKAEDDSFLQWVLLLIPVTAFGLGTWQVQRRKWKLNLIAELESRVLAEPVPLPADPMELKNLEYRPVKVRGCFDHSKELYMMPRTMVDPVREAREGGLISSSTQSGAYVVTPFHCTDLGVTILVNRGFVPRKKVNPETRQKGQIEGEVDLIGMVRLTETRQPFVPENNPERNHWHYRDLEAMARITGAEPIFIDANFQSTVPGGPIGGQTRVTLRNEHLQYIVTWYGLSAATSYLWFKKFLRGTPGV
Chain of UniProt Q9Y2H1 (Q9Y2H1 whole entry, looked up): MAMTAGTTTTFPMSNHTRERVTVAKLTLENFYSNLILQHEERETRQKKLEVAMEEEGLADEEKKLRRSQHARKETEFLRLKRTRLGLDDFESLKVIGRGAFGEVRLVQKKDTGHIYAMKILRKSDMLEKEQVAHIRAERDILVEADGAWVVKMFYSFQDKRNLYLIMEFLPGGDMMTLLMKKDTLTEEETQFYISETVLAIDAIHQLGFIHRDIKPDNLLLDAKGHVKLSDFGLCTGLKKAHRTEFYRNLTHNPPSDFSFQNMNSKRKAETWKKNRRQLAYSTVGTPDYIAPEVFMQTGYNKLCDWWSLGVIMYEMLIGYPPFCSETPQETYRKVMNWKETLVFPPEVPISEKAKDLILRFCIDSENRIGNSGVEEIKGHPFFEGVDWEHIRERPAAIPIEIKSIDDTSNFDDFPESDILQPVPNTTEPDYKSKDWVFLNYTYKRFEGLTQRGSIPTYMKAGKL
Chain of UniProt Q658P3 (Q658P3 whole entry, looked up): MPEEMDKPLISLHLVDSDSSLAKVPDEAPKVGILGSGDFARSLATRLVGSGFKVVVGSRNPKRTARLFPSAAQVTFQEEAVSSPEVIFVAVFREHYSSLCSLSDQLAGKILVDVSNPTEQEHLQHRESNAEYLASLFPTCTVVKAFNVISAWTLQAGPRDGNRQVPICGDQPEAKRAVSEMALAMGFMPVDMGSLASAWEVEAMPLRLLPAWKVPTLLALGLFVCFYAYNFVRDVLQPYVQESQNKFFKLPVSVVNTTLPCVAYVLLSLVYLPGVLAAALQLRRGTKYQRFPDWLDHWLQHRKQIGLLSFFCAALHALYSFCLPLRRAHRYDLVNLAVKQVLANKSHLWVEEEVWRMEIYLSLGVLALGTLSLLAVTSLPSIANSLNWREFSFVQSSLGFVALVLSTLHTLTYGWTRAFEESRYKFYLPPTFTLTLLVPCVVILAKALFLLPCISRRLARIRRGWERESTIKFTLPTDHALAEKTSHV
Chain of UniProt Q96CW6 (Q96CW6 whole entry, looked up): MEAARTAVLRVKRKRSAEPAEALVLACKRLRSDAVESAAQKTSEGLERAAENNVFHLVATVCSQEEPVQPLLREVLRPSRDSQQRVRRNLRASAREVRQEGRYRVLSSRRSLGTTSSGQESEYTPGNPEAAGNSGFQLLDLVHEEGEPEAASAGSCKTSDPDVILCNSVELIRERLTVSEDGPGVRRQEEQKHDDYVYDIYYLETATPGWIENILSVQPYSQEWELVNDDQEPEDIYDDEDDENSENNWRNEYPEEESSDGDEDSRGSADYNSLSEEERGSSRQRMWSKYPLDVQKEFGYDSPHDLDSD
Chain of UniProt O76094 (O76094 whole entry, looked up): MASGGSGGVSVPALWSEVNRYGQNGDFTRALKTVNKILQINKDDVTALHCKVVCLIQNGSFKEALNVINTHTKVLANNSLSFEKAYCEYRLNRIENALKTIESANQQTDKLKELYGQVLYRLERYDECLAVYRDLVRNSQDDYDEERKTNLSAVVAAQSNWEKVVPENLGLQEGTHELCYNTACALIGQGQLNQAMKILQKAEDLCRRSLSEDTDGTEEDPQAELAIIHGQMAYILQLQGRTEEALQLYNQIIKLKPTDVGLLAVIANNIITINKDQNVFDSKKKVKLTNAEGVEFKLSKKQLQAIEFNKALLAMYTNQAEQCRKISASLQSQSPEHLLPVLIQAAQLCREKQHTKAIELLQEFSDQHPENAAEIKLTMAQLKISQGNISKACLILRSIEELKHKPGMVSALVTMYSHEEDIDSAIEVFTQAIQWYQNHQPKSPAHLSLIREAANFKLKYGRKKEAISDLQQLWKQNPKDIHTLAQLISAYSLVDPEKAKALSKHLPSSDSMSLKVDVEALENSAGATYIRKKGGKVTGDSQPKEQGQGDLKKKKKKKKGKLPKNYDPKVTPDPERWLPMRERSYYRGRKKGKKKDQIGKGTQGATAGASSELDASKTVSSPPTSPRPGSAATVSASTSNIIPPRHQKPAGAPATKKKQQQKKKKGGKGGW
Chain of UniProt P35270 (P35270 whole entry, looked up): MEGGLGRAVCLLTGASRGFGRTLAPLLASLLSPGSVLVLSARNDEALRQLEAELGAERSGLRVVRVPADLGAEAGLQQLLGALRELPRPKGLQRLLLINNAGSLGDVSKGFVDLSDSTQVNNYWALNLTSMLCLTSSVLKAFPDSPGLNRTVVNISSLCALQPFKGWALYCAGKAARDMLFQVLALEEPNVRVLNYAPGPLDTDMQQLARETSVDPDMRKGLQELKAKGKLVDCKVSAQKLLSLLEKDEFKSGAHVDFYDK

With SRPRA (UniProt P08240), the log2 fold change was 0.143 with bafetinib; 0.138 in [1]; 0.066 with nilotinib; 0.04 in [2]; -0.105 with dasatinib; 0.123 in assay [3]. For the same target, the log2 fold change in assay [4] was 0.054; in assay [5], -0.037; with tipifarnib it was -0.141; with mubritinib it was 0.227 (active).
On to SSBP4 (UniProt Q9BWG4), for which the log2 fold change in the assay with bafetinib was -0.045; in assay [1] it was -0.069; in the assay with nilotinib, 0.038; in [2], 0.014; in the assay with dasatinib, -0.021; in assay [3] it was 0.053. Further, the values for the log2 fold change (in assay [5]; in the assay with tipifarnib; in the assay with mubritinib) were 0.033, 0.301 and 0.066, respectively.
With SLC7A6OS (UniProt Q96CW6), the log2 fold change with bafetinib was -0.062; in assay [1], 0.15; with nilotinib it was -0.019; in assay [2], -0.035; in the assay with dasatinib, 0.004; in assay [3], -0.031. Also, the log2 fold change in assay [4] is 0.026; in assay [5], -0.13; with tipifarnib, 0.06; with mubritinib, 0.058.
As to SPR (UniProt P35270), the log2 fold change was -0.062 with bafetinib; -0.102 in assay [1]; -0.04 in the assay with nilotinib; -0.012 in [2]; 0.467 (active) with dasatinib; -0.029 in assay [3]. Moreover, the log2 fold change in [4] was 0.144; in assay [5] it was 0.298; with tipifarnib, 0.499 (active); in the assay with mubritinib it was -0.083.
For TBC1D15 isoform 3 (UniProt Q8TC07), the log2 fold change with bafetinib was -0.026; in assay [1], 0.059; with nilotinib, -0.116; in assay [2], -0.098; in the assay with dasatinib, -0.133; in [3], -0.004. In addition, the log2 fold change in [4] was -0.052; in assay [5], 0.011; in the assay with tipifarnib, -0.134; with mubritinib it was 0.054.
Turning to SMARCAD1 isoform 2 (UniProt Q9H4L7), the log2 fold change was 0.067 with bafetinib; 0.014 in [1]; 0.049 with nilotinib; -0.056 in [2]; -0.131 with dasatinib; -0.049 in [3]. Besides, the log2 fold change is 0.088 in assay [4], 0.034 in assay [5], -0.144 with tipifarnib and 0.241 in the assay with mubritinib.
As to SRXN1 (UniProt Q9BYN0), the log2 fold change with bafetinib is -0.011; in assay [1] it was -0.157; in the assay with nilotinib it was -0.017; in assay [2] it was -0.088; in [3], 0.093; in [4], 0.134. The figures for the log2 fold change (in assay [5]; with tipifarnib; with mubritinib) were 0.056, -0.149 and 0.127, respectively.
For the target SURF1 (UniProt Q15526), the log2 fold change in the assay with bafetinib was -0.184; in [1] it was -0.042; in the assay with nilotinib it was -0.065; in assay [2], 0.028; with dasatinib it was -0.028; in assay [3], 0.011. Moreover, the log2 fold change in assay [4] was 0.021; in [5], 0.019; in the assay with tipifarnib, -0.061; in the assay with mubritinib, 0.042.
As for SRSF10 (UniProt O75494), the log2 fold change is 0.044 with bafetinib; -0.1 in [1]; 0.089 in the assay with nilotinib; -0.079 in assay [2]; 0.336 in the assay with dasatinib; 0.076 in assay [3]. The log2 fold change in [4] is -0.498; in assay [5], -0.173; in the assay with tipifarnib, 0.215; with mubritinib, -0.089.
STK38L (UniProt Q9Y2H1): the log2 fold change with bafetinib was -0.02; in assay [1], -0.065; with nilotinib, -0.032; in assay [2], -0.238; with dasatinib, -0.012; in assay [3], -0.03. For the same target, the log2 fold change in assay [4] was -0.122; in assay [5], -0.582; in the assay with mubritinib, 0.081.
Regarding TMBIM1 (UniProt Q969X1), the log2 fold change with bafetinib was 0.068; in [1], -0.07; in the assay with nilotinib, 0.168; in [2], -0.044; with dasatinib, -0.01; in assay [3] it was 0.149. Besides, the log2 fold change in assay [4] is -0.06; in [5], -0.105; in the assay with tipifarnib, -0.318; with mubritinib, 0.025.
On to TBC1D20 isoform 3 (UniProt Q96BZ9), for which the log2 fold change in the assay with bafetinib is -0.03; in assay [1] it was -0.083; in the assay with nilotinib it was 0.07; in [2], -0.023; in [3] it was 0.033; in assay [4], 0.121. The log2 fold change in assay [5] is 0.233; with tipifarnib, -0.077; with mubritinib it was 0.129.
Regarding SRP72 (UniProt O76094), the log2 fold change in the assay with bafetinib was 0.05; in assay [1] it was 0.048; in the assay with nilotinib, -0.117; in assay [2], -0.03; in the assay with dasatinib, -0.186; in assay [3], 0.108. Further, the log2 fold change is -0.052 in [4], -0.052 in assay [5], -0.148 with tipifarnib and -0.036 with mubritinib.
For SRSF11 (UniProt Q05519), the log2 fold change was 0.071 in the assay with bafetinib; 0.105 in assay [1]; -0.024 with nilotinib; -1.01 (active) in [2]; -0.034 with dasatinib; -0.001 in assay [3]. The log2 fold change in assay [4] was -0.078; in [5] it was 0.015; with tipifarnib it was -0.029; with mubritinib it was -0.01.
In the case of STEAP3 isoform 2 (UniProt Q658P3), the log2 fold change in the assay with bafetinib was -0.044; in assay [1] it was 0.058; with nilotinib, -0.001; in assay [2] it was -0.061; in the assay with dasatinib it was -0.028; in [3], 0.03. The log2 fold change in [4] was 0.039; in assay [5], 0.11; with tipifarnib it was -0.085; with mubritinib it was -0.034.
